# In the library only some 4% were active in any assay of this set; here they are far more common.
# 697 NFkB inh – inhibitors of the PMA/ionomycin-induced NF-kB reporter in 697 B cells; actives 0.33% (n = 330,000); 697 B-cell NF-kB luciferase reporter, 16 h; AID 435022; inhibition, % at 4 µM; in the data active means inhibition above about 35%
# Beta cell apopt – blocks beta cell apoptosis | INS-1E cytokine-induced death, ATP luminescence, 48 h; percent of positive-control rescue, neutral wells zero | protection from apoptosis, % (concentration not given with the values) | actives 0.8% (n = 300,000);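 active means Every replicate reaches about 75%, or at least half do and their mean reaches it too, limit read from the data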;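 further: 0% = cytokine-treated negative control wells and 100% = positive control rescue; higher means more ATP so stronger rescue from cytokine killing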
# Gli-Sufu block – Gli-Sufu pathway antagonism. actives 0.74% (n = 340,000). inhibition, % at 5 µM. AID 588413. Sufu-KO-LIGHT fibroblasts, Gli luciferase reporter luminescence;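 active means inhibition above about 55%, limit read from the data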;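 further: 0% = DMSO-treated cells and 100% = wells with medium but no cells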
# Mdm2-MdmX inh – human Mdm2/MdmX binding inhibition; inhibition, % at 8 µM; actives 3% (n = 330,000); SaOS-2 split-luciferase Mdm2/MdmX complementation, luminescence; O15151+Q00987;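 active means inhibition of at least 50% at 8 µM in the primary screen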
# Target sequence (O15151 whole entry, looked up): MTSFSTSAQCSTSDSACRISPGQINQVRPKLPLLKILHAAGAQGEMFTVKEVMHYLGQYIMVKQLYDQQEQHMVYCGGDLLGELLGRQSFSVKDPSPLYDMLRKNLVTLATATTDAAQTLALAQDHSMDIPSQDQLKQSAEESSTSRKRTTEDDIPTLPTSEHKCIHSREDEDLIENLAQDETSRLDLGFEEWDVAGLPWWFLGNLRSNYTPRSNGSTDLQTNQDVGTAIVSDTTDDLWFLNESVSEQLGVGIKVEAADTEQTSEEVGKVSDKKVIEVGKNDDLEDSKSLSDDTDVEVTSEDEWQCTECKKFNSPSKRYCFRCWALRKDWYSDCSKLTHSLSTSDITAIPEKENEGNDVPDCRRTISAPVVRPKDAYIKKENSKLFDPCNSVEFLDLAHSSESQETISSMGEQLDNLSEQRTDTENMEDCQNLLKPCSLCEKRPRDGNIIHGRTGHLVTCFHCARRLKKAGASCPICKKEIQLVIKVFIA
# Target sequence (Q00987 whole entry, looked up): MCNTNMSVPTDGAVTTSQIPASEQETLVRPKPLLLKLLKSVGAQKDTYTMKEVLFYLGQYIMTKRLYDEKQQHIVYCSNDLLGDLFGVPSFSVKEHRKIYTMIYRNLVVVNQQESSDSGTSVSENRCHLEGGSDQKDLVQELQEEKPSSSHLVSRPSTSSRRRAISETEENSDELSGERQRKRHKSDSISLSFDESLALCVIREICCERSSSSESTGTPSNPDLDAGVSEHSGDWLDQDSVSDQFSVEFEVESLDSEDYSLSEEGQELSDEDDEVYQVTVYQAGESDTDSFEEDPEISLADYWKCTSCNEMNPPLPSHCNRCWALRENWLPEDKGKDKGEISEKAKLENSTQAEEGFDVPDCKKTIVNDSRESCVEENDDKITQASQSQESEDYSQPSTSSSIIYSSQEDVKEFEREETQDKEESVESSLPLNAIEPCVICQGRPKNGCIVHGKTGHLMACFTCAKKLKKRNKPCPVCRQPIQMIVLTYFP
# Jurkat NFkB inh – inhibitors of the PMA/ionomycin-induced NF-kB reporter in Jurkat cells | PMA/ionomycin-induced NF-kB luciferase reporter, luminescence | inhibition, % at 4 µM | actives 0.53% (n = 330,000) | AID 435003; in the data active means inhibition above about 50%
# Mdm2 MdmX conf – confirmation of human Mdm2/MdmX interaction inhibitors; inhibition, % at 8 µM; AID 489028; Mdm2-MdmX binding, luminescent assay; actives 55% (n = 10,000); shares compounds with Mdm2-MdmX inh; in the data active means inhibition above about 40%
# Full FLuc ctr – full-length luciferase inhibition in Mdm2/MdmX counter-screen; SaOS-2 full-length luciferase counterscreen, luminescence; actives 77% (n = 6,200); shares compounds with Mdm2-MdmX inh; AID 504607; inhibition, % at 8 µM;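 active means mean inhibition at 8 µM reaching about 37%, which flags the compound as non-specific, limit read from the data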;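 further: p53-null SaOS-2 cells with luciferase driven by a doxycycline-inducible promoter; compound on cells about two nights before reading with doxycycline added after day one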
# Starred values were filed as active, the others as inactive; ? = inconclusive; nt = no result shown.
SMILES,697 NFkB inh,Beta cell apopt,Gli-Sufu block,Mdm2-MdmX inh,Jurkat NFkB inh,Mdm2 MdmX conf,others
COc1ccc(CCNC(=O)CN2C(=O)NC3(CCOc4ccccc43)C2=O)cc1 (centres undefined),10.9,nt,-8.8,16.0,13.8,nt,
O=C1C(SCCO)=C(SCCO)C(=O)c2ccccc21,-51.6,99.2*,6.6,81.9*,16.7,75.0*,Full FLuc ctr=21.4
CCOC(=O)c1c(NC(=O)c2ccc(S(=O)(=O)N3CCOCC3)cc2)sc2c1CCN(C)C2,-26.6,-2.9,9.3,22.4,-22.7,nt,
CCn1c(N)nc2c1c(=O)n(C)c(=O)n2C,8.9,-2.4,-7.3,4.8,0.2,nt,
O=C(NN1C(=O)c2ccccc2C1=O)c1ccccc1[N+](=O)[O-],-6.2,-3.7,-0.2,1.0,-4.1,nt,
CCN1C(=O)[C@H]2[C@@H](c3ccc(Cl)cc3)N3C(=O)CN(CCOC)C(=O)[C@@]3(Cc3ccccc3)[C@H]2C1=O,6.1,-1.6,1.6,-31.8,9.3,nt,
CC(=O)N(C(C)=O)c1ncc2c([nH]c3ccccc32)c1C#N,24.6,-17.1,-14.4,81.8*,36.4,85.8*,Full FLuc ctr=33.1
CCn1c(=O)cc(SCC(=O)NCc2ccc(C)o2)c2ccccc21,11.9,-17.0,-4.5,59.6*,24.5,36.8,
COC(=O)C1=C(C)N(Cc2ccccc2)C(=NCC2CC2)N[C@H]1c1ccccc1,6.1,6.5,39.3,46.4,2.2,nt,
CCNS(=O)(=O)c1ccc(CCC(=O)N2CCc3ccccc3C2)cc1,2.4,nt,-5.2,4.3,0.6,nt,
Nc1ccccc1C(=O)N1CCc2ccccc21,-87.2,-1.1,23.9,-30.4,-0.5,nt,
O=C(CCN1C(=O)c2cccc3cccc(c23)C1=O)Nc1ccon1,-9.8,4.4,-7.4,-22.6,-14.4,nt,
CCc1cccc(NC(=O)c2cc(S(=O)(=O)N(C)C)ccc2N2CCCC2)c1,10.0,-6.9,6.8,51.5*,-8.4,49.7*,Full FLuc ctr=51.0*
CCOC(=O)c1sc2nc(CSc3ccccc3Cl)[nH]c(=O)c2c1C,8.7,2.4,4.0,52.3*,-6.0,-1.8,
C=CC[C@@H](CC(=O)N[C@@H](CO)Cc1ccccc1)C(=O)NC[C@@H](OC(=O)[C@@H](CC=C)Cc1ccc(F)cc1)c1ccccc1,3.8,10.0,-1.6,52.3*,-3.2,9.9,
CCCNC(=O)c1ccccc1NC(=O)c1ccc2c(c1)NC(=O)C(C)S2 (centres undefined),-21.6,nt,-1.9,53.3*,49.1,67.8*,Full FLuc ctr=72.3*
CC[C@]1(C(=O)OC)[C@H]2C(=O)N(Cc3ccccc3)C(=O)[C@H]2[C@H]2CN=C(SCc3ccc(C)cc3)N21,15.3,nt,-8.1,92.7*,nt,87.7*,Full FLuc ctr=48.7*
COc1ccc(NC(=O)/C(C#N)=C\C=C\c2ccco2)cc1,-15.5,-1.2,2.0,50.6*,34.2,53.4*,Full FLuc ctr=58.1*
CCn1c(COc2ccc(=O)n(-c3ccccc3)n2)nnc1SCc1ccccc1C,-1.0,-1.7,2.0,-2.7,12.3,nt,
Cc1[nH]c2ccccc2c1C(O)CN1CCN(c2cccc(C(F)(F)F)c2)CC1 (centres undefined),7.8,-13.8,2.2,59.1*,-5.6,28.9,
CCN(CC(=O)Nc1ccc(NC(C)=O)cc1)C(=O)CN1C(=O)C2CCCCC2C1=O (centres undefined),4.3,0.1,-1.4,12.4,-0.4,nt,
COCCN(C(=O)c1ccc(N2CCCC2=O)cc1)c1c(N)n(Cc2ccccc2)c(=O)[nH]c1=O,16.2,-5.9,-25.8,-11.9,5.1,nt,
COc1ccc(C2=Nn3c(nnc3-c3ccccc3Cl)SC2)cc1OC1CCCC1,-14.3,?,-0.8,72.8*,-3.4,49.0*,Full FLuc ctr=53.8*
Clc1ccc(CN(Cc2ccccc2)C(c2cccs2)c2nnnn2C2CCCC2)cc1 (centres undefined),-41.3,8.2,5.8,-3.7,0.9,nt,
O=C(CCc1nnc(CCCCc2ccccc2)o1)NCCC1CCCCO1 (centres undefined),-17.8,-8.4,16.4,-4.5,-4.5,nt,
COc1ccc(-c2cc(C(F)(F)F)nc(SCC(=O)Nc3cc(C)on3)n2)cc1,-16.5,-11.6,0.6,24.7,43.5,nt,
Cc1oc(-c2ccccc2Cl)nc1Cn1cccc1C1=NC(c2ccccc2)CO1 (centres undefined),-21.3,2.5,14.8,55.5*,0.7,57.0*,Full FLuc ctr=89.8*
Cc1ccc(C)c(Cn2c3ccccc3c3cnn(CC(=O)NCc4ccccn4)c(=O)c32)c1,-27.7,0.8,-6.8,1.8,-5.3,nt,
Cc1nn(Cc2ccccc2Cl)c(C)c1C(=O)NCCN1C(=O)S/C(=C\c2ccccc2)C1=O,3.3,6.0,7.7,58.4*,11.5,7.2,
